Source: PubChem BioAssay
Rab9 prom act: activators of Rab9 promoter; Huh7 Rab9 promoter-luciferase reporter, luminescence, 24 h; Potency, µM (titrated, usually from 9.22 µM), usual class: activators; 320,000 tested, 2.8% active; AID 485297; note: nearly all actives have a fitted effect of over 60% in size
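Luminescence read-out: Huh7 cells stably expressing Rab9-luciferase, treated 24 h with compound at 37 °C, then lysed with luciferase reagent for 10 min at ambient before reading.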
ELG1 genotoxic: induces genotoxicity in HEK293T cells with luciferase-tagged ELG1; HEK293T ELG1-luciferase reporter, luminescence, 16 h; Potency, µM (doses to about 46 µM), actives largely listed as activators; 330,000 tested, 1.3% active; AID 504466; note: nearly all actives have a fitted effect of over 60% in size
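Genotoxicity was scored as increased ELG1-luciferase reporter signal, measured by ONE-Glo luminescence (30 min, room temperature). Compound or vehicle exposure of the HEK293T reporter cells lasted 16 hr at 37°C.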
NPC1 prom act: activates the NPC1 promoter; Potency, µM (series often up to 9.22 µM), most hits filed as activators; 320,000 tested, 2.4% active; Huh7 NPC1 promoter luciferase reporter, 24 h; note: nearly all actives have a fitted effect of over 60% in size
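NPC1 promoter–luciferase Huh7 cells; 24 h compound; luminescence.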
FLuc counter: counter-screen for miR-21 project: firefly luciferase inhibitors or activators | Potency, µM (top dose mostly 57.5 µM), hits mostly inhibitors | purified FLuc, Km substrates, luminescence inhibition | AID 588342 | 360,000 tested, 6.9% active; note: nearly all actives have a fitted effect of over 55% in size
Target sequence (P08659 whole entry, looked up): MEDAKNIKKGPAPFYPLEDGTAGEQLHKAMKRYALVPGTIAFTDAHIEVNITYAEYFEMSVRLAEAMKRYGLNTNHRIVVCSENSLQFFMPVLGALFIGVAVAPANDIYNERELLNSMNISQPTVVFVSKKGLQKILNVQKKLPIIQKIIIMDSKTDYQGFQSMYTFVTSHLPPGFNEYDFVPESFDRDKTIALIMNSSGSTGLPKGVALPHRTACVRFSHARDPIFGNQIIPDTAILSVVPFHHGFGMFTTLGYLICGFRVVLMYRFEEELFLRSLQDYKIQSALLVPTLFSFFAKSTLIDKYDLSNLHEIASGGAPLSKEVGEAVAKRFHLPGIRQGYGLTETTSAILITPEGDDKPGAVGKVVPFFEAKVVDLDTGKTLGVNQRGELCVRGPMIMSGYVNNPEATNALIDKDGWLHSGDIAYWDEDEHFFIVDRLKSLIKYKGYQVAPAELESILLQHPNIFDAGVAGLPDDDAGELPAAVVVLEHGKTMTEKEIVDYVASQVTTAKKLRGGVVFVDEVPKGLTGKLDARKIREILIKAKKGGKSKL
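Purified P. pyralis luciferase (10nM final) with 10uM D-luciferin and 10uM ATP (Km levels) in 50mM Tris acetate pH 7.5, 10mM Mg acetate, 0.01% Tween-20, 0.05% BSA; qHTS 6-point titration, ~60 µM downward; luminescence read.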
SMN2 splice enh: SMN2 splice variant enhancement; HEK293 SMN2-luciferase splicing reporter, luminescence, 30-36 h; 210,000 tested, 2.8% active; Potency, µM (series often up to 46.1 µM), most hits filed as activators; note: nearly all actives have a fitted effect of over 55% in size
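HEK293 cells carry an SMN2 minigene-luciferase reporter in which exon 7 inclusion puts luciferase in frame. Cells were seeded at 2000 cells/well, attached for 10-12 hours, then exposed to compounds for 30-36 hours at 37C before ONE-Glo luminescence.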
ELG1 DNA repair: inhibitors of ELG1-dependent DNA repair in HEK293T cells | AID 504467 | Potency, µM (top dose mostly 46.1 µM), usual class: inhibitors | HEK293T ELG1-luciferase reporter, luminescence, 16 h; DNA damage induced by 5-fluorouridine | 330,000 tested, 2.3% active; note: nearly all actives have a fitted effect of over 55% in size
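Cells (2,000 per well) received 5-fluorouridine plus test compound or DMSO and were incubated 16 hr at 37 °C, 5% CO2. Luciferase activity was read by luminescence 30 min after ONE-Glo addition; signal suppression marked inhibition of damage-induced ELG1 function.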
Hits are given with their value; – = inactive; ? = inconclusive; · = not tested or not shown; [ ] = another dose, or the depositor's remark. Compounds with a hit are over-represented: about 9.3% of the library has one in this group of screens. Calls come from the whole dose curve; as a rule, active = well fitted curve in the direction sought with a large enough effect; inconclusive = small, poorly fitted or top-dose-only effect, or another doubt; inactive = no such curve, though single readings can be large; an effect the other way counts as inactive or inconclusive.

SMILES | Rab9 prom act | ELG1 genotoxic | NPC1 prom act | FLuc counter | SMN2 splice enh | ELG1 DNA repair
COc1cc(/C=C(\C#N)C(=O)N2CCOCC2)ccc1OCc1ccccc1 | – | ? | – | – | ? | ?
CCCOc1ccc(C(=O)Nc2ccc3oc(-c4ccncc4)nc3c2)cc1 | · | · | · | – | – | ·
CCC(C)(C)c1ccc(OCCCC[n+]2cccc(C)c2C)c(C(C)(C)CC)c1 | – | – | – | – | · | 2.6µM
CCc1nnc(NC(=O)CSc2ccc(-c3nc4ccc(C)cc4[nH]3)cn2)s1 | 3.2µM | 13µM | 2.8µM | 1.7µM | · | ?
CCOc1c(Cl)cc(/C=C/C(=O)N(CC)CC(=O)Nc2ccc(NC(C)=O)cc2)cc1OC | – | – | – | – | · | 15µM
CNC(=O)/C(C#N)=C\c1ccc(CNS(=O)(=O)c2ccc(Cl)cc2)o1 | – | – | – | – | – | –
CC(=Nc1cccc(O)c1)c1sc2ccccc2c1O | ? | 1.6µM | – | 1.7µM | 18µM | ?
Cc1cccc(C)c1NC(=O)CNC(=O)c1cccnc1 | – | – | – | – | · | –
CCOc1ccc(/C=C/C2=Cc3c(sc(NC(=O)CSc4n[nH]c(N)n4)c3C#N)C(C)(C)C2)cc1 | – | – | – | 9.5µM | – | ?
CCOC(=O)CNC(=O)c1ccc(SCC)cc1 | ? | ? | ? | 19µM | · | ?
CCOC(=O)c1c(N)n(-c2ccc(N)cc2)c2nc3ccccc3nc12 | – | – | – | – | – | 9.2µM
c1ccc(-c2noc(CN3CCOCC3)n2)cc1 | – | – | – | – | · | –
Cc1cccc(CSc2nc3ccncc3n2CC(=O)Nc2ccc(C)c(C)c2)c1 | – | – | – | ? | – | ?
Cc1ccc(C(C)(C)C)cc1S(=O)(=O)N1CCC(C(=O)N2CCN(c3ccc(O)cc3)CC2)CC1 | – | – | – | – | · | ?
COc1ccccc1C(=O)N1CCCC(c2nc(-c3cc(OC)c(OC)c(OC)c3)no2)C1 (stereo unspecified) | – | – | – | – | – | 7.3µM
Cn1cnc(S(=O)(=O)N2CCC(C(=O)N3CCN(c4ccccc4F)CC3)CC2)c1 | · | · | · | – | · | ·
CC(=O)c1cccc(NC(=O)C2=CN3CCS(=O)(=O)N=C3C=C2)c1 | – | – | – | – | · | ?
COCCN(C(=O)CSc1nnc(Nc2ccc(C)cc2)s1)c1c(N)n(CC(C)C)c(=O)[nH]c1=O | – | – | – | 11µM | – | –
O=C(O)c1ccccc1Nc1ccc(OC(F)F)cc1 | – | – | – | 21µM | – | ?
Fc1cccc2sc(Nc3nc4cc5c(cc4s3)OCO5)nc12 | 3.2µM | 7.3µM | 4µM | 4.3µM | 5µM | ?
Cc1ccc(C(=O)c2cn(Cc3ccc(Cl)cc3)c3nc(C)ccc3c2=O)cc1 | – | · | – | – | – | ·
O=C(Nc1ccc(F)cc1)c1c(Cl)nc2ccccn12 | – | ? | – | ? | ? | ?
O=C(O)c1ccc(CSc2nnc(-c3ccccc3Br)o2)cc1 | – | – | – | 23.9µM | · | –
COc1ccc(-n2c(C)cc(/C=C3\SC(=S)NC3=O)c2C)cc1 | ? | – | ? | 5.36µM | · | ?
ClC1(Cl)CC1CSc1nc2ccccc2[nH]1 (stereo unspecified) | ? | – | ? | 16.9µM | ? | ?
SMILES | Rab9 prom act | ELG1 genotoxic | NPC1 prom act | FLuc counter | SMN2 splice enh | ELG1 DNA repair
CCOC(=O)CSc1nnc(-c2ccccc2)o1 | – | – | – | ? | – | –
O=C(COC(=O)c1ccc(Br)o1)Nc1ncc([N+](=O)[O-])s1 | – | – | – | 16.9µM | · | ?
C=CCn1c(C)cc(C(=O)CSc2nnc(NCc3ccccc3)s2)c1C | – | – | – | 17µM | – | –
O=C(COc1ccccc1Cl)Nc1ccc2oc(-c3ccccc3F)nc2c1 | · | · | · | – | · | ·
CCOC(=O)N1CCC(N2C(=O)c3ccccc3C2Nc2ccc3c(c2)OCCO3)CC1 (stereo unspecified) | – | ? | – | 21µM | – | ?
CCc1nnc(NC(=O)CCC(=O)N2CCN(c3cc(Cl)ccc3C)CC2)s1 | – | – | – | – | · | –
CCOC(=O)C1=C(CN(CC)Cc2ccccc2)NC(=O)NC1c1ccc(Cl)cc1 (stereo unspecified) | · | · | · | – | – | ·
CCOc1cccc(NC(=O)/C(C#N)=C\c2cn(CC(=O)O)c3ccccc23)c1 | – | – | – | ? | · | –
CC(C)Cn1cc(NC(=O)NCc2cccc(Cl)c2)c2ccccc2c1=O | · | · | · | – | · | ·
C(/C=C/c1ccco1)=N/N1CCN(c2ccccc2)CC1 | 3.5µM | ? | 1.6µM | 8.5µM | ? | ?
O=C(Nc1ccncc1)c1cc2ccccc2cc1O | 1.4µM | ? | 2µM | 1.7µM | · | ?
CC[n+]1ccc(/C=C2\Sc3ccccc3N2CCCS(=O)(=O)[O-])c2ccccc21 | – | – | – | – | – | –
CCC(C)NC(=O)c1cn(CC)c2ccc(S(=O)(=O)N3CCCCCC3)cc2c1=O (stereo unspecified) | – | – | – | – | · | 6.51µM
Cc1ccc(S(=O)(=O)N2CCN(C(=O)C3CCCC3)CC2)cc1C | – | – | – | – | · | –
CCOC(=O)C1=CN(CC2CCCO2)C=C(C(=O)OCC)C1c1ccccc1C(F)(F)F (stereo unspecified) | – | – | – | – | – | ?
Cc1ccc(C(=O)Nc2cccc(NC(=O)c3cccs3)c2)c(C)c1 | – | – | – | 12µM | · | –
CCOC(=O)c1sc(NC(=O)c2c(OC)cccc2OC)nc1C | – | – | – | –[2.3 µM] | – | –
CNC(=S)N1N=C2c3ccccc3CCC2C1c1ccccc1Cl (stereo unspecified) | – | – | – | – | · | ?
Cc1ccc(S(=O)(=O)N(C)C)cc1NC(=S)NNC(=O)C(N)=O | – | – | – | – | – | –
CCNc1nc2c(c(=O)[nH]c(=O)n2C)n1CC(O)COc1ccc(Cl)cc1Cl (stereo unspecified) | · | · | · | – | – | ·
CC1N(C)c2cc(NC(=O)c3ccco3)ccc2C1(C)C (stereo unspecified) | 1µM | ? | 3.2µM | 9.5µM | 16µM | ?
Cc1noc(NS(=O)(=O)c2ccc(N/C=C\C(=O)c3cccc4ccccc34)cc2)c1C | – | – | – | 13µM | – | ?
CCOC(=O)C(=CNNc1ccccc1)C(=O)OCC | – | – | – | – | · | 6.5µM
CC(=O)c1ccc(N2CCN(c3nc4c(S(=O)(=O)c5ccc(C)c(C)c5)nnn4c4ccc(Cl)cc34)CC2)cc1 | · | · | · | – | – | ·
COc1ccc(-c2nc(C3CCCCC3)no2)cc1OC | 2µM | ? | ? | 15.1µM | – | ?
SMILES | Rab9 prom act | ELG1 genotoxic | NPC1 prom act | FLuc counter | SMN2 splice enh | ELG1 DNA repair
Cc1ccc(N2C(=O)CC(SCC(=O)Nc3ccc(S(N)(=O)=O)cc3)C2=O)cc1 (stereo unspecified) | ? | ? | ? | 26.9µM | · | ?
O=C(Nc1cccnc1)c1cccc(NC(=O)c2ccco2)c1 | – | – | – | ? | – | –
NS(=O)(=O)c1ccc(CCNC(=O)c2ccc(Cl)c(S(=O)(=O)NCc3ccco3)c2)cc1 | · | – | · | · | · | –
O=C(Nc1cc(C(F)(F)F)cc(C(F)(F)F)c1)Nc1cnn(-c2ccc([N+](=O)[O-])cc2)c1C(F)(F)F | – | – | – | – | · | ?
O=C(NCc1ccccc1)c1ccc(-c2ccccc2F)o1 | ? | 13µM | – | 13µM | 32µM | ?
Oc1cc(NCCc2cccnc2)cc2cccnc12 | – | – | – | – | · | 23µM
CN1CCN(c2ccc(S(=O)(=O)N3CCCCC3)cc2NC(=O)Cc2c(F)cccc2Cl)CC1 | – | – | – | – | · | –
